Data on 13 compounds can be found in ChEMBL document CHEMBL1157539, “Thousands of chemical starting points for antimalarial lead identification” (Nature, 2010).

Each structure is given as a SMILES string.

The Inhibition is the share of the control response that was lost under treatment.

The subject of the test is Plasmodium falciparum. The test is described as follows: GSK_TCMDC: Inhibition of Plasmodium falciparum Dd2 in whole red blood cells, using parasite LDH activity as an index of growth. Test compounds present at 2uM. The test is classed as functional.
In turn, `Cc1ccc(NC(=O)c2ccc(CN3CCCN(Cc4cccc(O)c4)CC3)cc2)cc1.O=C(O)C(F)(F)F` had an Inhibition of 31%. `CN(C)CCn1cc(C(=O)c2cc(Cl)ccc2O)cc1-c1nc2ccccc2c(=O)[nH]1` registered an Inhibition of 87%. The value for `COc1ccc2ncc(F)c(CCN3CCC(NCc4ccc5c(c4)CCO5)CC3)c2n1.Cl` was 30%; that for `O=C(O)C(=O)O.Oc1c(CN2CCC(Cc3ccccc3)CC2)cc(Cl)c2cccnc12` was 94%. As to `CCCCCN1CCCCC(NS(=O)(=O)c2ccc(C(=O)Nc3cccc(C(F)(F)F)c3)cc2)C1.O=C(O)C(F)(F)F` (stereo not drawn), the Inhibition turned out to be 2%. On to `O=C(Cn1c(SCc2cccc(F)c2F)cc(=O)c2ccccc21)N(CCc1c[nH]cn1)Cc1ccc(-c2ccc(C(F)(F)F)cc2)cc1`, for which the Inhibition amounted to 72%. The value for `CCCCCCN1CCC(CNCc2cccc([N+](=O)[O-])c2)CC1.O=C(O)C(F)(F)F` was 15%; that for `O=C(CSc1cccc[n+]1[O-])c1ccc(Cc2ncc(C(F)(F)F)cc2Cl)s1` was 0%; that for `CCN1CCN(c2cc(C)c3cc(NC(=O)c4cccc(Cl)c4)ccc3n2)CC1` was 58%. The value for `COc1ccc(CN(C)CC(O)COc2ccc(NC(=O)c3cccc4c(=O)c5cccc(OC)c5[nH]c34)cc2)cc1OC` (stereo not drawn) was 65%; that for `Cc1cc(=NN=Cc2ccccc2)c2cc(C(F)(F)F)ccc2[nH]1` was 97%. As for `COc1ccccc1N=C1SC(=Cc2cn(CC(=O)N3CCCc4ccccc43)c3ccccc23)C(=O)N1C1CCCCC1`, the figure is 99%; as for `COc1ccc(-n2cc(CNCCCn3ccnc3)c(-c3cccc(F)c3)n2)cc1`, 17%.
